JMJD2A Tudor inh = qHTS Assay for Inhibitors of JMJD2A-Tudor Domain; Lysine-specific demethylase 4A (Homo sapiens), O75164; AlphaScreen JMJD2A-Tudor / H3K4me3 peptide binding; Potency, µM (doses to about 114 µM), actives largely listed as inhibitors; actives 4.4% (n = 390,000); AID 504339, 2011; further: nearly all actives have a fitted effect of over 50% in size
BAZ2B block = qHTS Assay for Inhibitors of BAZ2B | AlphaScreen BAZ2B-H3K14Ac peptide displacement | Potency, µM (highest dose often 114 µM), usual class: inhibitors | actives 4.4% (n = 360,000); further: nearly all actives have a fitted effect of over 60% in size
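Protein-peptide AlphaScreen: BAZ2B 50 nM, b-H3K14Ac 50 nM, 1x PBS pH 7.4 + 0.01% Tween-20. Preincubation 30 min RT; cpd 30 min RT (top 110 uM); beads 20 min RT, light-protected.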
HP1b binding inh = HTS for Inhibitors of HP1-beta Chromodomain Interactions with Methylated Histone Tails | Chromobox protein homolog 1 (Homo sapiens), P83916 | AlphaScreen HP1-beta / biotin-H3K9me3 peptide binding | Potency, µM (titrated, usually from 114 µM), hits mostly inhibitors | actives 0.56% (n = 390,000) | AID 540317, 2011; further: nearly all actives have a fitted effect of over 70% in size
Target sequence (P83916 whole entry, looked up): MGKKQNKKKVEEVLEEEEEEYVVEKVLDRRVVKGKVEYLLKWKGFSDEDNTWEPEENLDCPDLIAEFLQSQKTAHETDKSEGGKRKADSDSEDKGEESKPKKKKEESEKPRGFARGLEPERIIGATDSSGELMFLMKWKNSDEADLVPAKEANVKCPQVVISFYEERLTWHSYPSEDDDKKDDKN
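Compound inhibition of the preformed complex between 50 nM HP1-beta and 50 nM biotinylated H3K9me3 peptide was read by AlphaScreen. Buffer was PBS pH 7.4 with 0.01% Tween-20. Incubations ran 30 min at room temperature, with 10 ug/mL donor/acceptor beads.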
G9a inh = qHTS Assay for Inhibitors of Histone Lysine Methyltransferase G9a | Histone-lysine N-methyltransferase EHMT2 (Homo sapiens), Q96KQ7 | G9a H3K9 monomethylation, AlphaScreen, 2 h | Potency, µM (titrated, usually from 102 µM), actives largely listed as inhibitors | actives 8.8% (n = 350,000) | AID 504332, 2011; further: nearly all actives have a fitted effect of over 75% in size
Target sequence (Q96KQ7 913-1193 limits assumed): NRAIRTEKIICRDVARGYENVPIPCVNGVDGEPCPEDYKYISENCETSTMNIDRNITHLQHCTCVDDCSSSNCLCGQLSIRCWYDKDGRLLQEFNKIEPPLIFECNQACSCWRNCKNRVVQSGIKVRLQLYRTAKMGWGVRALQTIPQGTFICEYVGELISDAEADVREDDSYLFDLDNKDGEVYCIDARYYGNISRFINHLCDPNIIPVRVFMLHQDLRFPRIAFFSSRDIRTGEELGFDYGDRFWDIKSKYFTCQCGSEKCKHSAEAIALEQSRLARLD
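Step 1: enzyme (final 20 nM) with compound, 15 min RT. Step 2: substrate peptide 500 nM and SAM 20 uM, 2 h RT. Step 3: anti-H3K9me1 antibody and AlphaScreen beads, 10 min, then plate read.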
L3MBTL1 inh = qHTS Assay for the Inhibitors of L3MBTL1. Lethal(3)malignant brain tumor-like protein 1 (Homo sapiens), Q9Y468. AlphaScreen L3MBTL1–H3K9me1 peptide binding. Potency, µM (top dose mostly 57.1 µM), usual class: inhibitors. actives 0.66% (n = 230,000). AID 485360, 2010; further: nearly all actives have a fitted effect of over 60% in size
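First, the protein-peptide complex forms for 30 min at room temperature (L3MBTL1 50 nM, biotinylated H3K9me1 peptide 75 nM). Next, compounds are pin-transferred and incubated 30 min. Finally, AlphaScreen beads are added and read after 30 min.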
Hits are given with their value; 0 = inactive; ? = inconclusive; - = no result shown; ! = not active in a repeat; [ ] = dose if it differs, or a comment. Hits are enriched below; roughly 11% of the tested compounds scored in any of these assays. The call rests on the fitted dose curve; in most records, active means well fitted inhibition curve with a large enough effect; inconclusive means small, poorly fitted or top-dose-only effect; inactive means no such curve, though single readings can be large or run the other way.

SMILES | JMJD2A Tudor inh | BAZ2B block | HP1b binding inh | G9a inh | L3MBTL1 inh
COc1cc(OC)c(OC)cc1CNc1cc(C)ccc1OC | 39.8µM | - | ? | 7.94µM | ?
CCn1cc(C(=O)N(C)c2ccc(C(C)C)cc2)c2cc(OC)c(OC)cc2c1=O | 0 | 0 | 0 | 0 | -
COc1ccc(F)cc1S(=O)(=O)Nc1cc2c3c(c1)CCN3C(=O)CC2 | 0 | 0 | 0 | 45µM | 0
CCOC(=O)c1c(NC(=O)c2ccc(OC)c(OC)c2)sc2c1CCCCC2 | 0 | 0 | 0 | 8.91µM | -
CCOC(=O)c1sc(N2C(=O)C(O)=C(C(=O)c3ccc(C)o3)C2c2cccc([N+](=O)[O-])c2)nc1C (stereo not drawn) | ? | ? | 0 | 44.7µM | -
Cc1c(C(=O)NCc2ccccc2Br)oc2c1-c1[nH]ncc1CC2 | 0 | 0 | 0 | 0 | -
C[C@@H]1Cc2c(O)c(O)cc(O)c2C(=O)O1 | 56µM | ? | ? | 0 | -
Cc1ccccc1/C=N/n1c(C2CCCCC2)n[nH]c1=S | 0 | 0 | 0 | 13µM | -
CCCCN1C(=O)C(=O)N(CC(=O)NC2CCCc3ccccc32)C1=O (stereo not drawn) | 5µM | 0 | ? | 0 | 0
Cc1oc(-c2ccc(Cl)cc2)cc1C(=O)/C(C#N)=C/Nc1cccc(OC(F)(F)F)c1 | 0 | 0 | 0 | 50µM | 0
Cc1ccc(C(=O)c2cn(Cc3cccc(C)c3)c3nc(C)ccc3c2=O)cc1 | 0 | 0 | 0 | 0 | -
CCN(CC)C(=O)c1cccc(NC(=O)CCc2nc3sc4c(c3c(=O)[nH]2)CCCC4)c1 | 0 | 0 | 0 | 0 | 0
O=C1c2cccc3c(O)ccc(c23)C(=O)N1Cc1ccco1 | 0 | 0 | 0 | 39.8µM | ?
CCn1c2nc(SCCN3CCOCC3)nnc2c2cc(C)cc(C)c21 | 0 | 0 | 0 | ? | -
Cc1cc(C=O)c(C)n1-c1cc(C(=O)O)cc(C(=O)O)c1 | ? | 18µM | 25µM | - | 5µM
CC1CCN(C2=C(NS(=O)(=O)c3ccc(Cl)cc3)C(=O)c3ccccc3C2=O)CC1 | 45µM | 4.5µM | ? | 5.6µM | 16µM
Cc1cc(C)c(-c2csc(NC(=O)C3=NN(c4ccccc4)C(=O)CC3)n2)c(C)c1 | 0 | 0 | 0 | 28.2µM | 0
CCN1CCN(c2ncnc3c2c(-c2ccccc2)cn3-c2ccc(F)cc2)CC1 | 40µM | ? | 0 | ? | -
COc1ccc(-c2nn3c(-c4ccccn4)nnc3s2)cc1OC | ? | 45µM | 0 | 0 | 0
COc1ccc(OCC(O)CNC(C)c2ccccc2)cc1 (stereo not drawn) | 0 | 0 | 0 | 0 | -
COc1ccc(CCN(C)Cc2ccc(OC)c(OCc3ccccc3)c2)cc1OC | 3.2µM | ? | 0 | ? | 0
CC(C)(C)c1ccc(-c2nc(C#N)c(NCCCn3ccnc3)o2)cc1 | ? | 35.5µM | ? | - | 0
Cc1cccc(C)c1N1CCN(C(=O)Nc2ccc3c(c2)OCCO3)CC1 | 50µM | ? | 0 | 0 | 0
COc1c(C)cccc1C(=O)Nc1ccc(OCC(=O)N2CCOCC2)cc1C | 0 | 56µM | 0 | 0 | -
CN1CCN(S(=O)(=O)c2ccc(NC(=S)NC(=O)C(C)(C)C)cc2)CC1 | 0[11.4 µM] | 0 | 0 | 56.2µM | 0
SMILES | JMJD2A Tudor inh | BAZ2B block | HP1b binding inh | G9a inh | L3MBTL1 inh
Cc1ccc(NS(=O)(=O)c2ccc3c(c2)C(Cl)(Cl)C(=O)N3)cc1C | 0 | - | - | - | -
Cc1cccc(C)c1OCC(=O)Nc1ncn[nH]1 | ? | 50µM | 0 | 14µM! | -
C=CCN(C)CC/C=C1\c2ccccc2CSc2ccccc21 | ? | 0 | 0 | 0 | 0
CC(C)Oc1ccc(CNC(=O)CCCn2c(=O)c3cccn3c3cccnc32)cc1 | 0 | ? | 0 | 0 | -
CCCn1c(=O)c2sccc2n2c(CCCC(=O)N3CCN(c4cccc(C)c4C)CC3)nnc12 | 0 | ? | 0 | 0 | -
COC(=O)C1=C(O)/C(=C\c2ccc(CNC(=O)C(=O)Nc3ccc(C)c(C)c3)o2)N=C1C | 0 | 0 | 0 | 50µM | -
COc1cccc(CCN2CCC(CNS(=O)(=O)c3cc(-c4cc(C)no4)ccc3C)CC2)c1 | 0 | ? | 0 | 71µM | -
Cc1ccc(N2NC(C)(c3cccs3)NC2=S)cc1 (stereo not drawn) | ? | ? | 0 | 8.9µM | 0
CCC1CN(C(=O)N2CCC(C(=O)Nc3ccccc3F)CC2)c2ccccc2O1 (stereo not drawn) | 0 | 0 | 0 | 0 | -
Cc1nc2n(n1)C(c1ccccc1)C1=C(CC(c3ccco3)CC1=O)N2 (stereo not drawn) | 0 | 0 | 0 | 45µM | 0
CCC/C=C1/CCCOC(C(=O)NCCOC)(C(F)(F)F)C1 (stereo not drawn) | 0 | - | 0 | - | -
Cc1ccc(Cc2nc3ccccc3[nH]2)cc1 | 0 | 0 | 0 | 0 | -
Nc1cc(N)nc(SCC(=O)NC2CCCCCCC2)n1 | 0 | 0 | 0 | 0 | 0
C/C(=N\Nc1nc2ccccc2[nH]1)c1ccccn1 | - | 20µM | - | 0 | -
Cc1cc(C)c(C)c(S(=O)(=O)N2CCN(C(=O)c3ccco3)CC2)c1C | 0 | - | 0 | - | -
COc1cccc(N2CC(NC(=O)CCCc3ccccc3)CC2=O)c1 (stereo not drawn) | 0 | 0 | 0 | 0 | -
Cc1cc2c(s1)c1cnn(Cc3cccc(Cl)c3F)c(=O)c1n2C | 0 | - | - | - | -
Oc1ccc(Br)cc1/C=N/N1CCN(Cc2cccc3ccccc23)CC1 | ? | 0 | 0 | - | 0
O=C(N/N=C/c1ccccc1Br)C1CC1 | 0 | - | 0 | 0 | 0
CC(C(=O)O)n1nc2ccccc2n1 (stereo not drawn) | 0 | ? | 0 | 0 | 0
Cc1c(N)c(C(C)(C)C)cc(C(C)(C)C)c1[N+](=O)[O-] | 0 | 0 | 0 | 0 | 0
Nc1cc(S(=O)(=O)Nc2cc(Cl)ccc2Cl)ccc1N1CCOCC1 | ? | 0 | ? | 11µM | 0
N#Cc1ccc(C(=O)Nc2ccc(Cl)c(-c3nc4cc(Cl)ccc4o3)c2)c(F)c1 | 0 | ? | 0 | 0 | -
CCCCCCC(=O)N(O)C1CC(=O)N(c2ccc(C)cc2)C1=O (stereo not drawn) | 14µM | 0 | ? | 1.3µM | -
COc1cc(OC)c2c(c1)C(=O)OC2c1cc(OC)c(OC)cc1C (stereo not drawn) | 0 | - | 0 | - | -
COc1ccccc1CNC(=O)c1cc2c(=O)n(Cc3cccs3)ccc2nc1C | 0 | 0 | 0 | 0 | -
O=C(Cc1ccccc1)Nc1cccc([N+](=O)[O-])c1 | 0 | 0 | 0 | ? | -

Assay outcomes: PubChem BioAssay, National Center for Advancing Translational Sciences (NCATS)
